Results filed as inconclusive are left out. Unmarked numbers belong to inactive results. The source made the active and inactive calls. Calls come from the whole dose curve; as a rule, active = well fitted curve in the direction sought with a large enough effect; inconclusive = small, poorly fitted or top-dose-only effect, or another doubt; inactive = no such curve, though single readings can be large; an effect the other way counts as inactive or inconclusive.
How the values were obtained:
[1] = Viability qHTS for spleen associated tyrosine kinase inhibitor (SYKi) naive MV4-11 cells (AID 1963823); note: nearly all actives have a fitted effect of over 40% in size
Summary of the method: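 Seeding of 500 SYKi-naive MV4-11 cells per well onto pre-dispensed compounds preceded a 72 hr incubation at 37 C. Luminescent CellTiter-Glo signal, read after 10 min at room temperature, reflected viable cells.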

[2] = Cellular viability qHTS for adrenocortical cancer (ACC) cell line SW-13 (AID 1963989); details: SW-13 ACC cells viability, CellTiter-Glo, 48 h; activity (max response): active compounds read low; note: nearly all actives have a fitted effect of over 65% in size;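 for activity (max response): cells grown in serum-free medium with ITS supplement; % is set by controls: 0 for no effect and ±100 for the full control effect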
Summary of the method: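 SW-13 cells in ITS-supplemented serum-free DMEM were plated overnight, then exposed for 48 h at 37C to compound titrations (up to 46 uM final). Viability was read by CellTiter-Glo luminescence; four-parameter logistic fits gave IC50 and efficacy.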

[3] = Cellular viability qHTS for adrenocortical cancer (ACC) cell line NCI-H295R (AID 1963990); note: nearly all actives have a fitted effect of over 60% in size
Summary of the method: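 Luminescent ATP read-out (CellTiter-Glo, 20 min RT) after 48 h drug exposure of NCI-H295R cells; a titration up to 46 uM final. Data normalized to doxorubicin (100% inhibition) and DMSO (0%); 4-parameter fit gives IC50, max response.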

[4] = Viability qHTS for spleen associated tyrosine kinase inhibitor (SYKi) drug resistant MV4-11 cells (AID 1963824); note: nearly all actives have a fitted effect of over 35% in size
Summary of the method: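 SYK-inhibitor-resistant MV4-11 AML cells were seeded at 500 per well onto compound and cultured 72 hours (37 °C, 5% CO2). CellTiter-Glo was then added, and after 10 min at room temperature, luminescence gave viability.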
Potency is the fitted concentration of half-maximal effect.

In the case of `CC1(C)CC[C@]2(NC(=O)C(C)(F)F)CC[C@]3(C)[C@H](C(=O)C=C4[C@@]5(C)C=C(C#N)C(=O)C(C)(C)[C@@H]5CC[C@]43C)[C@@H]2C1`, the Potency [1] is reported as 3.32 µM (active), the Potency [2] is reported as 4.47 µM (active) and the Potency [3] is reported as 3.98 µM (active).

In the case of `CC(C)(C)c1ccc(O)cc1`, the Potency [1] is reported as “inactive”, the activity (max response) [2] is reported as 9.89% and the Potency [3] is reported as “inactive”.

With `C[C@]12CCC(=O)C=C1CC[C@@H]1[C@@H]2CC[C@]2(C)C(=O)CC[C@@H]12` the Potency [1] was “inactive”, the activity (max response) [2] was -7.18% and the Potency [3] was “inactive”.

For `O=C(O)COc1nc(Cl)c(Cl)cc1Cl`, the Potency [1] was “inactive”, the activity (max response) [2] was 12.3% and the Potency [3] was “inactive”.

For `O=C(O)CNC(=O)C1C(=O)N(C2CCCCC2)C(=O)N(C2CCCCC2)C1=O`, the Potency [1] was “inactive”, the activity (max response) [2] was -10.4% and the Potency [3] was “inactive”.

In the case of `Cc1ccc2c(c1)C1CN(C)CCC1N2` (stereo not drawn), the Potency [1] is reported as “inactive”, the activity (max response) [2] is reported as -4.86% and the Potency [3] is reported as “inactive”.

With `COc1cc(C[C@@H](C)N)c(OC)cc1Br` the Potency [1] was “inactive”, the activity (max response) [2] was -7.05% and the Potency [3] was “inactive”.

With `CC(=O)OC[C@]12C[C@H](OC(=O)CC(C)C)C(C)=C[C@H]1O[C@@H]1[C@H](O)[C@@H](OC(C)=O)[C@@]2(C)[C@@]12CO2` the Potency [4] was 0.0089 µM (active).

For `C/C=C(\C)C(=O)OC1C2C3(C)CCC(OC4CC(OC)C(OC5OC(C)C(O)C(OC)C5O)C(C)O4)CC3CCC23OC32CCC(C(C)=O)C2(C)C1OC(=O)/C(C)=C/C` (stereo not drawn), the Potency [4] was 3.9 µM (active).

In the case of `Clc1ccc([C@]23CNC[C@H]2C3)cc1Cl`, the Potency [4] is reported as “inactive”.

With `COC(=O)[C@]12CCC(C)(C)C[C@@H]1[C@@H]1C(=O)C=C3[C@]4(C)C=C(C#N)C(=O)C(C)(C)[C@@H]4CC[C@@]3(C)[C@]1(C)CC2` the Potency [4] was 0.326 µM (active).

`C/C=C(\C)C(=O)O[C@H]1[C@H](OC(C)=O)[C@]2(CO)[C@H](O)[C@H](O)[C@]3(C)C(=CCC4[C@@]5(C)CC[C@H](O[C@@H]6O[C@H](C(=O)O)[C@@H](O)[C@H](O[C@@H]7OC[C@H](O)[C@H](O[C@@H]8OC[C@H](O)[C@H](O)[C@H]8O)[C@H]7O)[C@H]6O[C@@H]6O[C@H](CO)[C@@H](O)[C@H](O)[C@H]6O)C(C)(C)C5CC[C@]43C)[C@@H]2CC1(C)C` (stereo partly drawn) gave a viability, % of control [4] of 68.2% [at 9.25 µM].

For `CN1CCc2cc3c(cc2C1C1OC(=O)c2c1ccc1c2OCO1)OCO3` (stereo not drawn), the Potency [4] was “inactive”.

For `COCC1OC(=O)c2coc3c2C1(C)C1=C(C3=O)C2CCC(=O)C2(C)CC1OC(C)=O` (stereo not drawn), the Potency [4] was 2.06 µM (active).

For `COC(=O)C1=COC(C)C2CN3CCC4(C(=O)Nc5ccccc54)C3CC12` (stereo not drawn), the Potency [4] was 14.3 µM (active).

For `CC(=O)OC1CC(O)C2(C)C(CC(OC(C)=O)C3(C)C2CCC2(C)C(c4ccoc4)C(=O)C4OC423)C1(C)C` (stereo not drawn), the Potency [4] was 6.32 µM (active).

With `CN1C[C@H](CNC(=O)OCc2ccccc2)C[C@@H]2c3cccc4c3c(cn4C)C[C@H]21` the Potency [4] was 8.41 µM (active).

With `CCC1(O)CCC2C3CCC4=CC(=O)CCC4C3CCC21CC` (stereo not drawn) the Potency [4] was 14.6 µM (active).

With `Cn1ncnc1COc1nn2c(-c3c(F)cccc3F)nnc2cc1C1CCC1` the Potency [4] was “inactive”.

For `O=C1NC(=O)c2c1c1c3ccccc3n3c1c1c2c2ccccc2n1C1CCC3O1`, the Potency [4] was 0.0164 µM (active).

In the case of `C=C1[C@@H](C)[C@H]2[C@H](Cc3ccccc3)NC(=O)[C@]23OC(=O)/C=C/C(=O)CCC[C@@H](C)C/C=C/[C@H]3[C@@H]1O`, the Potency [4] is reported as 0.92 µM (active).

For `COCC(C(=O)OC1CC2CCC(C1)N2C)c1ccccc1` (stereo not drawn), the Potency [4] was “inactive”.

For `CC[C@@H]1C[C@H]2CC[C@H](O2)[C@H](C)C(=O)O[C@@H](C)C[C@@H]2CC[C@@H](O2)[C@@H](C)C(=O)O[C@H](CC)C[C@H]2CC[C@H](O2)[C@H](C)C(=O)O[C@@H](C)C[C@@H]2CC[C@@H](O2)[C@@H](C)C(=O)O1`, the Potency [4] was 0.0193 µM (active).

With `OCCCCC#Cc1cncc(OC[C@@H]2CCN2)c1` the Potency [4] was “inactive”.

With `COC1CC(=O)C23C(=O)NC(CC(C)C)C2C(C)=C(C)C(OO)C3/C=C(\C)CCC(O)C1O` (stereo not drawn) the Potency [4] was 7.96 µM (active).

In the case of `COc1cc2c(cc1O)C1(C)CCC(O)C(C)(C)C1CC2=O` (stereo not drawn), the Potency [4] is reported as “inactive”.

With `CC1=CC2/C=C(\C)CCC(O)C(O)C(O)CC(=O)C23C(=O)NC(CC(C)C)C3C1C` (stereo not drawn) the Potency [4] was 1.78 µM (active).

In the case of `COc1ccc(C23CCC(=O)C=C2N(C)CC3)cc1OC` (stereo not drawn), the Potency [4] is reported as 3.66 µM (active).

In the case of `CC1=C2C(=O)C3[C@@H](CC=C4C[C@@H](O)CC[C@@]43C)[C@@H]2CC[C@]12O[C@@H]1C[C@H](C)CN[C@H]1[C@H]2C` (stereo partly drawn), the Potency [4] is reported as “inactive”.

— PubChem BioAssay (NCATS)
